Test results published in PubChem BioAssay (NCI).
About 83,000 compounds went through this panel and 20% of them were active in at least one assay; those are over-represented in the sample as a whole.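 Assay: single dose, 48 h. Readout: percent growth (0 = no net growth; negative = cell death). Active: <10.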 Values without a mark were called inactive. Activity calls are given as the source filed them.

Assays:
Experiment in all cases: NCI-60 one-dose screen, 48 h (100 = growth as untreated, 0 = no growth, -100 = all killed)
Conditions in all cases: 10 µM
[1] = tested on: 786-0 renal
[2] = tested on: MALME-3M melanoma
[3] = tested on: MDA-MB-231 breast
[4] = tested on: SF-268 CNS
[5] = tested on: SF-295 CNS
[6] = tested on: UACC-257 melanoma
[7] = tested on: UACC-62 melanoma
[8] = tested on: SK-MEL-28 melanoma
[9] = tested on: SK-MEL-2 melanoma
[10] = tested on: EKVX NSCLC
[11] = tested on: SN12C renal
[12] = tested on: UO-31 renal
[13] = tested on: TK-10 renal
[14] = tested on: CAKI-1 renal
[15] = tested on: A498 renal
[16] = tested on: OVCAR-8 ovarian
[17] = tested on: OVCAR-5 ovarian
[18] = tested on: IGROV1 ovarian
[19] = tested on: OVCAR-3 ovarian
[20] = tested on: HS 578T breast

Compound	growth [1]	growth [2]	growth [3]	growth [4] [%]	growth [5]	growth [6]	growth [7]	growth [8]	growth [9]	growth [10]	growth [11]	growth [12]	growth [13] [%]	growth [14]	growth [15]	growth [16]	growth [17]	growth [18]	growth [19]	growth [20]
COC(=O)CNC(=O)COc1c(OC)c(OC)cc2oc(-c3cccc(C(=O)Nc4ccc(Cl)cc4)c3)cc(=O)c12	-24.3% (active)	-26.1% (active)	-1.24% (active)	21.9	21.4%	58.7%	12.7%	20.5%	12.7%	64.1%	41%	66.5%	130	55.8%	119%	-69% (active)	90.7%	58.4%	55.6%	-3.95% (active)
C#C[C@]1(O)CC[C@H]2[C@@H]3CC=C4c5sc(Nc6ccc(N(C)C)cc6)nc5CC[C@]4(C)[C@H]3CC[C@@]21C	-54.6% (active)	-44.7% (active)	-10.7% (active)	11.7	-58.7% (active)	45.9%	-2.23% (active)	-21.6% (active)	-33.1% (active)	24.7%	12.1%	-45% (active)	42.3	2.6% (active)	-42.4% (active)	0.0481% (active)	21.7%	9.97% (active)	2.6% (active)	-7.74% (active)
C#C[C@]1(O)CC[C@H]2[C@@H]3CC=C4c5sc(Nc6ccc(C(F)(F)F)cn6)nc5CC[C@]4(C)[C@H]3CC[C@@]21C	-72.4% (active)	-13.1% (active)	-34.2% (active)	23.2	-68.8% (active)	-3.66% (active)	-45.9% (active)	-16.5% (active)	-26.8% (active)	-3.2% (active)	7.3% (active)	-23.8% (active)	12.9	0.3% (active)	-15.8% (active)	-8.07% (active)	9.25% (active)	8.57% (active)	-35.8% (active)	-6.11% (active)
